± gives the standard deviation.
tested on: MILI (PIWIL2) piRISC loaded with L1MC piRNA (26 nt); assay: pre-steady-state target cleavage rate (min^-1); guide: L1MC piRNA 5'p-UAACUAAAUACUAUGCAAGCUGUAGG; MIWI and MILI are mouse PIWI proteins and EfPiwi is from a freshwater sponge; tags in brackets are library labels; higher = faster piRNA-guided slicing of the target; conditions: auxiliary factor: 500 nM mouse GTSF1
Description: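 Cleave-'n-Seq: a library of target RNAs (target site embedded in constant flanks, ACAGCATTCCGCGTTAGTGATATCCG... 5' flank; DNA-blocked outside the site) at 0.1 nM was incubated with 1 nM active mouse MILI or MIWI piRISC (synthetic 5'-monophosphorylated piRNA guide) with or without 500 nM mouse GTSF1 at 33 °C for 1 min to 16 h. Uncleaved targets were sequenced and normalised to non-target controls, and the pooled three trials were fitted to a burst-and-steady-state model to give the pre-steady-state cleavage rate (min^-1; k3 is constrained to at most 1e-4). Sequence is the target site only; target names encode pairing extent (gX:gY) and contiguous / 1-mismatch / 2-mismatch / bulge geometry. Fits with R² ≤ 0 are excluded.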

Sequence	pre-steady-state target cleavage rate
UCCUCCUACAGCUUGCAAAGUAUAUAGUUA	0.115 ± 0.015
UCCUGGAUGAGCUUGCAUGGUAUUUAGUUA	0.195 ± 0.023
UCCUGGAUGUCCUUGGAAAGUAUUUAGUUA	0.0226 ± 0.0071
UCCUCCUACAGGAAGCAUAGUAUUUACAAA	0.0698 ± 0.014
UCCUGGAUGUCGUGCAUAGUAUUUAGUUA	0.115 ± 0.014
UCCUGGAUGACCUUGCAUAGUAUUAAGUUA	0.141 ± 0.022
UCCUGGAUGUCCUUGCAUAGUAUUUAGCUUA	0.0698 ± 0.014
UCCUGGAUGUCCUUGCAUAUUAUUUAGUUA	0.038 ± 0.011
UCCUGGAUGAGCUAGCAUACUAUUUAGUUA	0.0848 ± 0.017
UCCUGCUACAGCUUGCAUAGUAUUUUCUAA	0.0874 ± 0.021
UCCUGGUACAGCUUGCAUAGUAUAAUGUUA	0.175 ± 0.036
UCCUGGAACAGCAUGCAUAGUAUUAAGUUA	0.219 ± 0.027
UCCUGGAUGUCCUUCCUUAGUAUUUAGUUA	0.00908 ± 0.0046
UCCUGGAUGUCCUUUGCAUAGUAUUUAGUUA	0.0866 ± 0.015
UCCUGGUACAGCUUGAAUAGUAUUUAGUUA	0.302 ± 0.055
UCCUGGAUGAGCUUGCAUAGUAUUUAGAUUA	0.165 ± 0.048
UCCUGCUACACCUUGCAUAGUAUUUAGUAA	0.192 ± 0.035
UCCUGGUACAGCAUGCAUAGUAUUUACUUA	0.0914 ± 0.025
UCCUGGAUGUGCUUGCAUAGUAUAUAGAUA	0.00547 ± 0.0037
UCCUCCUACAGGUUGCAUAGAAUUUAGUUA	0.0405 ± 0.0092
UCCUGCUACAGCUUGGAAAGUAUUUAGUUA	0.138 ± 0.012
UCCUGGUUCAGCUUGCAUAGAAUUUAGUUA	0.0374 ± 0.011
UCCUGGUACAGCGUGCAUAGUAUUUAGUUA	0.225 ± 0.031
UCCUCCUACAGUUGCAUAGUAUUUAGUUA	0.255 ± 0.014

same assay, conditions: auxiliary factor: none (no GTSF1)

Sequence	pre-steady-state target cleavage rate
UCCUCCUACAGCUUGCAAAGUAUAUAGUUA	0.00276 ± 0.0025
UCCUGGAUGAGCUUGCAUGGUAUUUAGUUA	0.017 ± 0.0046
UCCUGGAUGUCGUGCAUAGUAUUUAGUUA	0.00386 ± 0.0022
UCCUGGAUGACCUUGCAUAGUAUUAAGUUA	0.00338 ± 0.0027
UCCUGGAUGUCCUUGCAUAUUAUUUAGUUA	0.0028 ± 0.0027
UCCUGGAUGAGCUAGCAUACUAUUUAGUUA	0.00398 ± 0.0027
UCCUGGUACAGCUUGCAUAGUAUAAUGUUA	0.00565 ± 0.0032
UCCUGGAACAGCAUGCAUAGUAUUAAGUUA	0.00548 ± 0.0019
UCCUGGAUGUCCUUUGCAUAGUAUUUAGUUA	0.0072 ± 0.0024
UCCUGGUACAGCUUGAAUAGUAUUUAGUUA	0.00915 ± 0.0046
UCCUGCUACACCUUGCAUAGUAUUUAGUAA	0.00445 ± 0.0026
UCCUGGUACAGCAUGCAUAGUAUUUACUUA	0.00419 ± 0.0038
UCCUGCUACAGCUUGGAAAGUAUUUAGUUA	0.00897 ± 0.0022
UCCUGGUUCAGCUUGCAUAGAAUUUAGUUA	0.003 ± 0.0029
UCCUGGUACAGCGUGCAUAGUAUUUAGUUA	0.00988 ± 0.0044
UCCUCCUACAGUUGCAUAGUAUUUAGUUA	0.00612 ± 0.0019

— the supplement of paper PMC10338343
